Results filed as inconclusive are left out. Active and inactive are the calls of the source. Rule for the calls: active = hit-call score of the fitted dose curve at least 0.9, where 1 is the maximum; inconclusive = response in the unintended direction; inactive = score below 0.9.
Each molecule was assayed against Luciferin 4-monooxygenase (Photinus pyralis) (UniProt P08659) (assay: CCTE_Simmons_QuantiLum_inhib_2: CCTE's Firefly Luciferase Inhibition Assay, Simmons Lab (AID 2283767);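 for AC50: potency for inhibitors that lower luciferase luminescence relative to DMSO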).
Luciferin 4-monooxygenase (Photinus pyralis), sequence (P08659 whole entry, looked up): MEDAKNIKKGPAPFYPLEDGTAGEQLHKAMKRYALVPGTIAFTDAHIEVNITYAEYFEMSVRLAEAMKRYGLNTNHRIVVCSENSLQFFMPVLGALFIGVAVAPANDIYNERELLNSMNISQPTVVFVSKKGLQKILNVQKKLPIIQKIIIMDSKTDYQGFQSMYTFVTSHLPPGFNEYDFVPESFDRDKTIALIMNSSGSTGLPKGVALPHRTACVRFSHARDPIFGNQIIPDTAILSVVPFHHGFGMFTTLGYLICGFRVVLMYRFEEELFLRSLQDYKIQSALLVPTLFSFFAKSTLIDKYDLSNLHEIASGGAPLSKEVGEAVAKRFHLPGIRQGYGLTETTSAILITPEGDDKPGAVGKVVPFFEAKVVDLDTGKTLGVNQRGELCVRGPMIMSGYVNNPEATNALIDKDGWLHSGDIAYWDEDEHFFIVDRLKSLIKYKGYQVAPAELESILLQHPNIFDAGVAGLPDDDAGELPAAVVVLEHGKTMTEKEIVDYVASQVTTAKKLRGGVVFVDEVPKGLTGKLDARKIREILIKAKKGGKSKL
Experimental: CCTE_Simmons_QuantiLum_inhib_2 is a biochemical, single-readout assay that uses purified luciferase enzyme in a cell-free assay.Measurements were taken 0.5 hour after chemical dosing in a 384-well plate.CCTE_Simmons_QuantiLum_inhib_2 is the assay component measured from the CCTE_Simmons_QuantiLum_inhib_2 assay. It is designed to make measurements of enzyme activity, a form of enzyme reporter, as detected with bioluminescence signals by Luciferase-coupled Quantilum levels technology. This is a secondary assay to CCTE_Simmons_AUR_TPO to evaluate nonspecific enzyme inhibition.Data from the assay component CCTE_Simmons_QuantiLum_inhib_2 was analyzed at the endpoint, CCTE_Simmons_QuantiLum_inhib_2, in the positive analysis fitting direction relative to DMSO as the negative control and baseline of activity. Using a type of enzyme reporter, measures of enzyme activity for loss-of-signal activity can be used to understand inhibition of firefly luciferase. This is an assay endpoint to indicate nonspecific protein inhibition for comparison to aeid 1508 for thyroperoxidase inhibition. To generalize the intended target to other relatable targets, this assay endpoint is annotated to the oxidoreductase intended target family, where the subfamily is monooxygenase.
Quanti-Lum recombinant luciferase (Promega; Madison, Wisconsin) was diluted to 76.9 ng/ml with 200mM potassium phosphate buffer supplemented with 1 mg/ml bovine serum albumin and 65ul (5ng recombinant luciferase) per well was dispensed into opaque, white 384-well plates (Greiner, BioExpress) using an automated liquid handler (BioTek MicroFlo) with a plastic 5 ul tubing cassette. Test compounds were administered using the HDRT as described earlier to achieve a 0.5% final DMSO concentration. Microplates were incubated at 37C in the dark for 30min to mimic the AUR-TPO assay conditions. Luciferase detection reagent (25 ul per well; 9.2 mM dithiothreitol, 75uM Coenzyme A, 147uM dATP, 150uM D-luciferin, 8.9 mM Tricine, 297uM (MgCO3)4.Mg(OH)2.5H20, 742uM MgSO4, 27.8uM EDTA, pH 7.8, final assay concentrations) was then added using a BMG Clariostar plate reader equipped with syringe injectors (BMG LabTech; GmbH). Plates were read using a kinetic luminescence protocol (top read) whereby each well was individually injected with luciferase detection reagent immediately prior to measurement. Three biological replicates of technical singles were run for every chemical concentration tested. A titrated range of LUCINH2 served as a positive control on each plate of the luciferase inhibition screening assay. Test chemicals were administered as a titrated series of 8 concentrations from 5 nM up to 87.5 uM [final] for 30 minutes prior to single endpoint detection. Dimethylsulfoxide [DMSO] was used as the vehicle control. Luciferase Inhibitor I [2-(5-(2-Methoxyphenyl)-1,2,4-oxadiazol-3-yl)pyridine] was used as the positive control and was administered as a titrated series of 8 concentrations from 1 nM up to 100 uM [final].

SMILES | outcome | AC50
CCCCCCCCCCCCCC[N+](C)(C)C | inactive | –
CCCCCCCCCCCCc1ccccc1S(=O)(=O)O | inactive | –
CC(C)(C)c1cccc(C(C)(C)C)c1O | inactive | –
CC1=C(/C=C/C(C)=C/C=C/C(C)=C/C(=O)O)C(C)(C)CCC1 | inactive | –
CC[C@H](c1ccc(O)cc1)[C@@H](CC)c1ccc(O)cc1 | inactive | –
O=C(O)c1ccccc1C(c1ccc(O)cc1)c1ccc(O)cc1 | – | 15.3 µM (active)
O=c1c(-c2ccc(O)cc2)coc2cc(O)ccc12 | – | 8.1 µM (active)
CC(C)(C)c1cc(C(C)(C)C)c(O)c(C(C)(C)C)c1 | inactive | –
Oc1cccc(O)c1 | – | 16.1 µM (active)
NC(=O)N(O)[C@@H]1C=C[C@H](Oc2cccc(Oc3ccc(F)cc3)c2)C1 | – | 16.7 µM (active)
Nc1cccc2c(N)cccc12 | – | 10.6 µM (active)
CN1CCN(c2ccccc2/C=C2\SCCN(c3ccc(Cl)c(Cl)c3)C2=O)CC1 | inactive | –
CCCCCCCCCCCCN1CCCC1=O | – | 31.1 µM (active)
COc1ccc([N+](=O)[O-])cc1N | inactive | –
CC#C[C@]1(O)CC[C@H]2[C@@H]3CCC4=CC(=O)CCC4=C3[C@@H](c3ccc(N(C)C)cc3)C[C@@]21C | inactive | –
Oc1cc2ccccc2c2ccccc12 | – | 30.1 µM (active)
Cc1oc(-c2ccccc2)nc1CCOc1ccc(C[C@H](Nc2ccccc2C(=O)c2ccccc2)C(=O)O)cc1 | inactive | –
CC(C)(C)c1ccc(O)c(C(C)(C)C)c1 | inactive | –
c1ccc2cc3c(ccc4ccccc43)cc2c1 | – | 17.3 µM (active)
Cc1cc(C)c(O)c(C)c1 | inactive | –
N#C[C@@H]1CC(F)(F)CN1C(=O)CNC1CC2CCC(C1)N2c1ncccn1 (stereo partly drawn) | inactive | –
CCN(CC)CCNc1ccc(CNC=O)c2sc3ccc(OC)cc3c(=O)c12 | inactive | –
CCC(=C(c1ccc(O)cc1)c1ccc(OCCN(C)C)cc1)c1ccccc1 | inactive | –
